The record followed here is the supplement of paper PMC6555819.

What all share (assay): PBM binding z-score (relative to random genomic background probes); higher = stronger binding; sequences stand for … in GC…GCGATTGACAGCGTAGAATGAAGG
For experiment [1], the system named is RARb homodimer (NR concentration 270 nM). In short, it runs like this: (§1)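 On custom Agilent 4×180K arrays, double-stranded probes with 34-nt variable regions carried direct-repeat seeds, single-nucleotide variants, half-site ablations or random human genomic background. Ligand-free nuclear receptor dimers were applied for 1 h, and binding was read with antibodies against each partner (one per run). Binding z-scores come from regression-normalized fluorescence, with the random background probes as reference.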

Experiment [2] relates to RARg:RXRa (NR concentration 270 nM, RXRa partner concentration 90 nM). In short, it runs like this: as §1
Experiment [3] deals with RARg homodimer (NR concentration 270 nM). Put shortly: as §1
In experiment [4] the test system is RXRa DBDmut IVT, anti-RXR (DBD mutation: RXRa K156A/R161A, NR concentration 90 nM). Put shortly:
as §1

Experiment [5] concerns RXRa homodimer (NR concentration 180 nM). Put shortly:
as §1

The test system of experiment [6] is THRa:RXRa (NR concentration 90 nM, RXRa partner concentration 90 nM). In short, it runs like this:
as §1

Experiment [7] relates to THRa homodimer (NR concentration 90 nM). In short, it runs like this: as §1
Experiment [8] relates to VDR:RXRa (NR concentration 270 nM, RXRa partner concentration 90 nM). Put shortly: as §1
Experiment [9] deals with VDR homodimer (NR concentration 270 nM). In short, it runs like this: as §1

With ACTACTTGGTCAGCTGAGGTCACACACAATTCGG, the PBM binding z-score in [1] was found to be 4.44; in [2] it was 4.3; in [3], 4.38; in experiment [4], 1.76; in experiment [5], 4.45; in experiment [6], 5.04. In addition, the figures for the PBM binding z-score in experiment [7], in experiment [8] and in experiment [9] were 5.43, 4.74 and 3.73, respectively.

As to TCTAGCAGGACAGAGGGTCACTCAAGAGGTACGG, the PBM binding z-score in [1] is 2.77; in [2], 2.39; in experiment [3], 2.11; in experiment [4], 0.168; in experiment [5], 2.48; in experiment [6], 1.86. The PBM binding z-score is -0.03 in [7], 1.39 in experiment [8] and 0.674 in experiment [9].

Regarding ATACCAAGGTGTTCGTGAGGTCGTTGATACTAAC, the PBM binding z-score in experiment [1] is 1.53; in [2], 0.824; in experiment [3], 0.278; in [4], 0.712; in experiment [5], 0.997; in [6], 2.96. The PBM binding z-score in [7] is 2.38; in [9] it was 2.98.

As for AGAACGAGGGCACGCTGAGTTGATAGCAGAGTAG, the PBM binding z-score in experiment [1] is 1.21; in experiment [2] it was 2.08; in experiment [3], 2.42; in experiment [4] it was 1.95; in [5], 1.36; in [6], 1.83. Besides, the PBM binding z-score in experiment [7] is -0.0157; in experiment [9], 1.98.

Consider ACTATTAGTTGACTTAGTGCAACCGATACGACGC, for which the PBM binding z-score in [1] turned out to be 0.207; in [2], 0.552; in experiment [3], 0.65; in [4], 0.565; in experiment [5], 0.369; in experiment [6] it was 0.0819. Also, the PBM binding z-score in experiment [7] was -0.158; in experiment [9], 0.241.

As for TAGCCTATGTCAGATCGGGCCAGTATACGCTATA, the PBM binding z-score in [1] is -0.337; in experiment [2] it was -0.0162; in experiment [3], -0.00722; in experiment [4], -0.495; in experiment [5], -0.0681; in experiment [6] it was 1.45. The PBM binding z-score in [7] was -0.592; in experiment [9] it was -0.48.

Take ATCTCTAGCTAACAAGTTCAGTGAAAGAGAGGAC: the PBM binding z-score was 1.31 in experiment [1]; 0.734 in experiment [2]; 0.987 in experiment [3]; 0.511 in experiment [4]; 0.529 in [5]; 1 in experiment [6]. Also, the PBM binding z-score in experiment [7] was found to be 0.651; in [9], 2.47.

AGAACGAGGGCACGCTGAGTTGCTAGCAGAGTAG: the PBM binding z-score in [1] turned out to be 0.875; in [2] it was 1.48; in experiment [3], 1.95; in experiment [4], 1.69; in [5] it was 1.1; in experiment [6] it was 1.51. The PBM binding z-score in experiment [7] is -0.328; in experiment [9] it was 1.42.

Regarding CAAACTAGGTCAAGAGGTTAAAGTCCGCTTCCCG, the PBM binding z-score in [1] is 4.23; in [2], 6.18; in experiment [3], 5.49; in experiment [4], 1.61; in [5], 5.2; in [6], 3.36. In addition, the PBM binding z-score in experiment [7] stood at 1.36; in experiment [9], 1.86.

In the case of TGGAGTAGGTTAGGGGCATTCAGAATGGCGTCGA, the PBM binding z-score in experiment [1] was 1.6; in experiment [2], 0.847; in experiment [3], 0.846; in [4], -0.404; in experiment [5], 0.803; in experiment [6] it was 1.51. Also, the results for the PBM binding z-score in experiment [7] and in experiment [9] were 1.06 and 1.57, respectively.

In the case of TCTGCTACGTCAGTTGGTCAGCTAACGAGCTGCC, the PBM binding z-score in experiment [1] was -0.763; in [2], -0.688; in experiment [3] it was -0.884; in experiment [4] it was 0.0505; in [5], -0.761; in experiment [6], -1.71. The PBM binding z-score in [7] was -0.995; in [9], -1.44.

With ACCTCTAGGTAAGACTCAGTTCAGTGAAGAACGC, the PBM binding z-score was 0.0203 in experiment [1]; -0.0549 in [2]; -0.0332 in experiment [3]; 0.371 in [4]; -0.0186 in experiment [5]; 0.243 in experiment [6]. Besides, the values for the PBM binding z-score in [7] and in experiment [9] were 0.088 and 0.678, respectively.

Consider ATCTCTAGGTAACAAGCTCAGTGAAAGAGAGGAC, for which the PBM binding z-score in experiment [1] is 0.444; in [2], 0.352; in experiment [3], 0.494; in [4] it was -0.305; in experiment [5], 0.272; in experiment [6] it was 1. Further, the PBM binding z-score was 0.56 in [7] and -0.048 in experiment [9].

With GCTCGGAGGACATGGTCAGAGCTTTGTCCGTAGA, the PBM binding z-score in experiment [1] was 0.143; in experiment [2], -0.271; in experiment [3], 0.158; in experiment [4], -0.383; in experiment [5], -0.444; in [6] it was 0.524. Also, the PBM binding z-score in experiment [7] is -0.306; in experiment [9], -0.849.
